The structures appear in SMILES notation. About 750 (31%) of roughly 2,400 compounds were called active. The list shows a part of the results. Values without a mark were called inactive.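 The calls were made as follows: active = median signal gain over dofetilide-blocked control wells reaching their mean plus 3 SD, so readout 1 at least 0; inactive = the rest.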

The target of this test is Voltage-gated inwardly rectifying potassium channel KCNH2 (Homo sapiens) (UniProt Q12809). Briefly: modulators restoring hERG flux under dofetilide – cell-based, thallium flux, duplicate retest, dofetilide IC70, confirmation (AID 1835). The following applies: hERG cell line, FluxOR thallium flux, dofetilide-blocked; at 10 µM; stronger effect = higher value.
Sequence of Voltage-gated inwardly rectifying potassium channel KCNH2 (Homo sapiens) (Q12809 whole entry, looked up): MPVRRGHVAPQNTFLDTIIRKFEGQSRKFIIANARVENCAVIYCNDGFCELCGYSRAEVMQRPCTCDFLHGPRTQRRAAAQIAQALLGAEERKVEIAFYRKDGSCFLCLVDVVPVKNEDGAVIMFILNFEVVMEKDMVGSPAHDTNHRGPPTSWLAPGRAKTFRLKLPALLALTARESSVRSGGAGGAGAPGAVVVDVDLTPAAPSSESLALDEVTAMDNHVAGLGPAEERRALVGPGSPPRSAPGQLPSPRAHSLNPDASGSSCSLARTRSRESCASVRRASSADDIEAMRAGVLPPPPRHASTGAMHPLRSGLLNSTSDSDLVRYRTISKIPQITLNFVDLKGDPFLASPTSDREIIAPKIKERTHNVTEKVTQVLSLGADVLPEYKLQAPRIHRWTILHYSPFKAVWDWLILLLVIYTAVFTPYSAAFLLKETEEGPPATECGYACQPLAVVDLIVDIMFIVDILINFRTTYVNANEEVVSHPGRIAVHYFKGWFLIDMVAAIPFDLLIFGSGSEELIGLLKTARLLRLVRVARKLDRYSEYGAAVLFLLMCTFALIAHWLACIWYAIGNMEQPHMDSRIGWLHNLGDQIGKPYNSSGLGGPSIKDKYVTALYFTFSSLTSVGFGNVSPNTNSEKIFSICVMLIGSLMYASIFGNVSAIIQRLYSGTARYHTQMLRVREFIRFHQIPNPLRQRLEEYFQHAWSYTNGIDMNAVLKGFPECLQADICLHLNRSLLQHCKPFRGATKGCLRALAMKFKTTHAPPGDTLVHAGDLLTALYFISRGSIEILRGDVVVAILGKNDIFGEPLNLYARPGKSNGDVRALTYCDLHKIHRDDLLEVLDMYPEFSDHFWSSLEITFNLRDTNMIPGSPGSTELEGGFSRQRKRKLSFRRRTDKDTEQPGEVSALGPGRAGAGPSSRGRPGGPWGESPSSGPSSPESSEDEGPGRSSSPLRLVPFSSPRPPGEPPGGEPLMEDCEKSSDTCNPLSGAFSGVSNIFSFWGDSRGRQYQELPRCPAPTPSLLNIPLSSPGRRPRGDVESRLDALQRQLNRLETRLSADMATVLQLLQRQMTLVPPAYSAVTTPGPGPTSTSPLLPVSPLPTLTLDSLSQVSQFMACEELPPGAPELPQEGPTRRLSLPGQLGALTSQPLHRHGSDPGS
For `C=CCSC1=C(C#N)C(c2ccccc2)CC(=O)N1` (centres undefined), the activity increase over dofetilide control, less the hit threshold is -15%.

For the compound `O=C(CCN1C(=O)/C(=C\C=C\c2ccccc2)SC1=S)Nc1cccc(C(=O)O)c1`, the activity increase over dofetilide control, less the hit threshold is 93% (active).

For the compound `CC(=O)c1ccc2c3c(cccc13)CC2`, the activity increase over dofetilide control, less the hit threshold is -7%.

In the case of `Cc1cccc(/C=N/NC(=O)c2cc(Br)ccc2O)n1`, the activity increase over dofetilide control, less the hit threshold was 0%.

For `Cc1cccc(N/C(N)=N/c2nc(C)cc(=O)[nH]2)c1`, the activity increase over dofetilide control, less the hit threshold is -9%.

For `O=C(c1c(O)c2ccccc2oc1=O)C1CCCCC1`, the activity increase over dofetilide control, less the hit threshold is -4%.

On to `Cc1ccc(/C=C2/C(=N)N3N=C(CC(=O)N4CCCC4)SC3=NC2=O)cc1`, for which the activity increase over dofetilide control, less the hit threshold is -2%.

Consider `CCCn1c(SCC(=O)N2CCN(C(C)=O)CC2)nc2sc3c(c2c1=O)CCC3`, for which the activity increase over dofetilide control, less the hit threshold was 20% (active).

As to `COc1ccc(-c2cnn(C3CCS(=O)(=O)C3)c2N)cc1` (centres undefined), the activity increase over dofetilide control, less the hit threshold was -23%.

Consider `O=C(/C=C/c1ccccc1)Nc1ccc(S(=O)(=O)N2CCOCC2)cc1`, for which the activity increase over dofetilide control, less the hit threshold was -10%.

Regarding `CCOC(=O)C1CCN(C(=O)COC(=O)c2nn(C)c(=O)c3ccccc23)CC1`, the activity increase over dofetilide control, less the hit threshold is -23%.

With `CC(C)Oc1cc(S(=O)(=O)N2CCCCC2)ccc1N`, the activity increase over dofetilide control, less the hit threshold is -18%.

As to `COC(=O)CSc1nc(N2CCCCC2)c2c(c1C#N)CCCC2`, the activity increase over dofetilide control, less the hit threshold is 5% (active).

Regarding `Cc1cc(C)c(C(=O)c2ccc(C(=O)N3CCCCC3)cc2)c(C)c1`, the activity increase over dofetilide control, less the hit threshold is 23% (active).

Turning to `Cc1ccc(NS(=O)(=O)c2cn(C)c(=O)n(C)c2=O)c(C)c1`, the activity increase over dofetilide control, less the hit threshold is 0% (active).

As to `CN(C)c1ccc(N=Nc2ccc(C(=O)O)cc2)cc1`, the activity increase over dofetilide control, less the hit threshold is -4%.

Consider `COc1cc(-c2nnc(SCC(=O)O)n2-c2ccccc2)cc(OC)c1OC`, for which the activity increase over dofetilide control, less the hit threshold was -9%.

On to `CC(CCc1ccccc1)NC(=S)NC(=O)c1ccco1` (centres undefined), for which the activity increase over dofetilide control, less the hit threshold is 28% (active).

Regarding `CCN(CC)CCCNC(=O)c1cn(-c2cccc(OC)c2)c(=O)c2ccccc12`, the activity increase over dofetilide control, less the hit threshold is -16%.

Take `CCOC(=O)c1c(-c2ccc(C)o2)csc1NC(=S)NC(=O)N(C)C`: the activity increase over dofetilide control, less the hit threshold was 21% (active).

On to `Cc1ccc(S(=O)(=O)c2nnn3c2nc(N2CCOCC2)c2ccccc23)c(C)c1`, for which the activity increase over dofetilide control, less the hit threshold was -14%.

`CCOC(=O)C1=NN(C(=O)c2ccc(OC)cc2)C(O)(c2ccc(Cl)cc2)C1` (centres undefined): the activity increase over dofetilide control, less the hit threshold is 81% (active).

Take `O=C(NC(=S)Nc1nc(-c2ccc([N+](=O)[O-])cc2)cs1)c1ccco1`: the activity increase over dofetilide control, less the hit threshold was 16% (active).

`COc1ccc(CNC(=O)C(=O)c2cn(CC(=O)N3CCCC3)c3ccccc23)cc1`: the activity increase over dofetilide control, less the hit threshold is -21%.

`CCn1cc(C(=O)NCCN(C)C)c(=O)c2cc(F)c(N3CCN(C)CC3)cc21`: the activity increase over dofetilide control, less the hit threshold was -17%.

As for `CCCCCN(C(=O)CCC(=O)OCC(=O)N(C)C1CCCCC1)c1c(N)n(CCCC)c(=O)[nH]c1=O`, the activity increase over dofetilide control, less the hit threshold is -12%.

Turning to `O=C(CN1C(=O)S/C(=C\c2cccs2)C1=O)Nc1ccc(C(=O)O)c(O)c1`, the activity increase over dofetilide control, less the hit threshold is 12% (active).

Consider `CC(=O)Nc1ccc(S(=O)(=O)N2CCC(C(=O)O)CC2)cc1`, for which the activity increase over dofetilide control, less the hit threshold was -6%.

As to `Cc1cccc(OCC(=O)NC(=S)N2CCCc3ccccc32)c1`, the activity increase over dofetilide control, less the hit threshold was -10%.

For the compound `CN(CC(=O)Nc1nc2ccccc2s1)S(=O)(=O)c1ccc(Cl)cc1`, the activity increase over dofetilide control, less the hit threshold is -17%.

As for `Cc1ccc(NC(=S)N2CCN(c3ccccc3F)CC2)c(C)c1`, the activity increase over dofetilide control, less the hit threshold is -8%.

`Cc1nn(C(=O)CNC(=O)c2ccccc2)c(C)c1C`: the activity increase over dofetilide control, less the hit threshold was -17%.

Turning to `S=c1[nH]nc(-c2ccco2)n1/N=C/C(Cl)=C/c1ccccc1`, the activity increase over dofetilide control, less the hit threshold was -14%.

`N#C/C(=C\c1ccc(-c2ccccc2Cl)o1)C(=O)Nc1nc2ccccc2s1`: the activity increase over dofetilide control, less the hit threshold was -6%.

In the case of `CCC(C)NC(=O)Cn1nc(C(F)(F)F)c2c1CCCC2` (centres undefined), the activity increase over dofetilide control, less the hit threshold was -7%.

`Cc1ccc(C)c(NC(=S)c2nc3ccccc3s2)c1`: the activity increase over dofetilide control, less the hit threshold was -10%.

On to `CCCn1nnnc1SCC(=O)Nc1nnc(CC)s1`, for which the activity increase over dofetilide control, less the hit threshold is -6%.

Consider `COc1ccccc1NC(=O)C1CCCN1C(=O)NCc1ccccc1` (centres undefined), for which the activity increase over dofetilide control, less the hit threshold was -21%.

Turning to `CCCOC(=S)NC(=O)c1sc2ccccc2c1Cl`, the activity increase over dofetilide control, less the hit threshold was 30% (active).

`CC(C)(C)SCCNC(=O)CN1C(=O)c2ccccc2S1(=O)=O`: the activity increase over dofetilide control, less the hit threshold is -4%.

In the case of `Brc1ccc(-c2noc(CCc3ccccc3)n2)cc1`, the activity increase over dofetilide control, less the hit threshold is -20%.

For the compound `CCOC(=O)N/N=C/C=C/c1ccccc1[N+](=O)[O-]`, the activity increase over dofetilide control, less the hit threshold is 4% (active).

For `Nc1ccc2c(c1)C(=O)C(=O)c1ccccc1-2`, the activity increase over dofetilide control, less the hit threshold was 10% (active).

As for `O=C(CN1C(=O)COc2ccccc21)NCCCN1CCOCC1`, the activity increase over dofetilide control, less the hit threshold is -2%.

As to `CCc1nnc(NC(=O)CCC(=O)N2CCN(C3CCCCC3)CC2)s1`, the activity increase over dofetilide control, less the hit threshold was -22%.

Regarding `COc1ccc(NC(=O)C(=O)NNC(=O)c2ccc(Cl)cc2Cl)cc1`, the activity increase over dofetilide control, less the hit threshold is 59% (active).

`Cc1ccc(Cl)cc1NC(=O)COC(=O)c1ccccc1O`: the activity increase over dofetilide control, less the hit threshold is -10%.

On to `CC(/C=C1\N=C(SCc2ccccc2Cl)SC1=O)=C\c1ccccc1`, for which the activity increase over dofetilide control, less the hit threshold is -9%.

For the compound `COc1ccc(-c2csc(NC(=S)NC(=O)c3cccs3)n2)cc1OC`, the activity increase over dofetilide control, less the hit threshold was -1%.

On to `CCOC(=O)N/N=C\c1ccc(-c2cc(Cl)ccc2Cl)o1`, for which the activity increase over dofetilide control, less the hit threshold is -2%.

`CC(=O)N1CCc2cc(S(=O)(=O)N3c4ccccc4CC3C)ccc21` (centres undefined): the activity increase over dofetilide control, less the hit threshold is -14%.

For `CCC1CCCCN1C(=S)NC(=O)c1ccc([N+](=O)[O-])cc1` (centres undefined), the activity increase over dofetilide control, less the hit threshold is 28% (active).

As to `Cc1ccc(/C=C/C(=O)c2ccccc(=O)c2O)cc1C`, the activity increase over dofetilide control, less the hit threshold is 8% (active).

As to `O=C(NC(=S)N1CCc2ccccc21)c1ccco1`, the activity increase over dofetilide control, less the hit threshold was -11%.

These data come from PubChem BioAssay AID1835 (Johns Hopkins Ion Channel Center, 2009).
